Measurements from PubChem BioAssay AID1159580 (chemical genetic matrix, 2015).
“And” between values parts separate entries of the source, which are not always exact repeats. Equal values may be shown once. The whole screen tested about 5,500 compounds, of which about 2,000 (36%) were called active. Roughly 18% stayed inconclusive and do not appear here. Cut-off read from the data, not from the text of the source: active = normalized growth mostly below about 0.91 (no sharp cut-off); inconclusive = no clear call, values can overlap the other calls; inactive = mostly above about 0.92. The list shows a part of the results.

Test: chemical genetic growth profiling, strain panel (AID 1159580);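 note: tested at 20 µM; growth read once vehicle control cultures reached saturation at 30 °C; 1 = growth at the plate median or of vehicle wells; lower values mean less growth of the strain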
Conditions: S. cerevisiae deletion strains, growth OD

Measured: normalized growth

CC(=O)O[C@@H]1C=C[C@@]2(C)C(C[C@@H](OC(C)=O)[C@@]3(C)C4=CC(=O)O[C@@H](c5ccoc5)[C@]4(C)CCC23)C1(C)C (stereo partly specified)
active: locus YCL029C, strain bik1, hits give low values 0.0759 | locus YDL185W, strain tfp1, hits give low values 0.0668 | locus YDL192W, strain arf1, hits give low values 0.0652 | locus YDR101C, strain arx1, hits give low values 0.0671 | locus YDR318W, strain mcm21, hits give low values 0.0639 | locus YDR388W, hits give low values 0.0562 | locus YDR502C, strain sam2, hits give low values 0.0613 | locus YER110C, hits give low values 0.0742 | locus YGL078C, strain dbp3, hits give low values 0.0566 | locus YGL086W, strain mad1, hits give low values 0.0536 | locus YGR135W, strain pre9, hits give low values 0.0645 | locus YGR252W, strain gcn5, hits give low values 0.164 | locus YHR079C, strain IRE1 (second series), hits give low values 0.0734 | locus YHR094C, strain hxt1, hits give low values 0.0578 | locus YHR200W, strain rpn10, hits give low values 0.0597 | locus YIL125W, strain kgd1, hits give low values 0.0589 | locus YIR030C, strain dcg1, hits give low values 0.0619 | locus YJL168C, strain set2, hits give low values 0.0579
inactive: locus YAL013W, strain DEP1, hits give low values 1.01 | locus YAL021C, strain ccr4, hits give low values 1 | locus YAL026C, strain drs2, hits give low values 0.985 | locus YAL030W, strain snc1, hits give low values 0.99 | locus YBL061C, strain skt5, hits give low values 0.992 | locus YBR009C, strain hhf1, hits give low values 1 | locus YBR021W, strain FUR4, hits give low values 1.03 | locus YBR023C, strain chs3, hits give low values 1.01 | locus YBR171W, strain sec66, hits give low values 0.994 | locus YBR229C, strain ROT2, hits give low values 1.02 | locus YBR231C, strain swc5, hits give low values 0.99 | locus YBR279W, strain paf1, hits give low values 1 | locus YCL011C, strain gbp2, hits give low values 0.982 | locus YCL016C, strain dcc1, hits give low values 0.975 | locus YCL061C, strain MRC1, hits give low values 0.997 | locus YCL069W, strain vba3, hits give low values 1.02 | locus YCR088W, strain abp1, hits give low values 1.01 | locus YDL005C, strain med2, hits give low values 0.984 | locus YDL035C, strain GPR1, hits give low values 0.991 | locus YDL040C, strain nat1, hits give low values 0.993 | locus YDL074C, strain BRE1, hits give low values 0.964 | locus YDL101C, strain DUN1, hits give low values 0.998 | locus YDL134C, strain PPH21, hits give low values 1 | locus YDR001C, strain nth1, hits give low values 0.993 | locus YDR069C, strain doa4, hits give low values 0.996 | locus YDR137W, strain rgp1, hits give low values 0.946 | locus YDR150W, strain NUM1, hits give low values 1.01 | locus YDR159W, strain sac3, hits give low values 0.979 | locus YDR162C, strain NBP2, hits give low values 0.964 | locus YDR195W, strain ref2 0.975 | locus YDR297W, strain sur2, hits give low values 0.981 | locus YDR334W, strain swr1, hits give low values 0.988 | locus YDR335W, strain msn5, hits give low values 0.986 | locus YDR392W, strain spt3, hits give low values 0.951 | locus YEL003W, strain gim4, hits give low values 0.997 | locus YEL037C, strain rad23, hits give low values 1 | locus YEL061C, strain CIN8 (second series), hits give low values 0.992 | locus YEL061C, strain CIN8, hits give low values 1.02 | locus YER015W, strain faa2, hits give low values 0.991 | locus YER016W, strain bim1, hits give low values 1.01 | locus YER111C, strain swi4, hits give low values 1 | locus YER155C, strain BEM2 (second series), hits give low values 1.01 | locus YER155C, strain BEM2, hits give low values 1.01 | locus YER167W, strain BCK2, hits give low values 1.01 | locus YFR010W, strain ubp6, hits give low values 1.01 | locus YGL167C, strain pmr1, hits give low values 0.988 | locus YGL173C, strain kem1, hits give low values 1.02 | locus YGL227W, strain vid30, hits give low values 1 | locus YGL240W, strain doc1, hits give low values 1 | locus YGL248W, strain PDE1, hits give low values 1.02 | locus YGL253W, strain hxk2, hits give low values 0.971 | locus YGR078C, strain PAC10, hits give low values 1.02 | locus YGR229C, strain SMI1, hits give low values 0.98 | locus YHR013C, strain ard1, hits give low values 0.973 | locus YHR027C, strain rpn1, hits give low values 0.983 | locus YHR030C, strain SLT2, hits give low values 1.02 and 0.986 | locus YHR079C, strain IRE1, hits give low values 0.986 | locus YHR129C, strain ARP1, hits give low values 1.01 | locus YHR142W, strain chs7, hits give low values 0.965 | locus YIL066C, strain RNR3, hits give low values 1.02 | locus YIL073C, strain SPO22, hits give low values 1.03 | locus YJL092W, strain hpr5, hits give low values 0.987 | locus YJL095W, strain BCK1 (second series), hits give low values 0.974 | locus YJL095W, strain BCK1, hits give low values 0.979 and 0.982 | locus YJL115W, strain asf1, hits give low values 0.99 | locus YJL129C, strain trk1, hits give low values 0.959 | locus YJL134W, strain LCB3, hits give low values 1.02 | locus YJL154C, strain vps35, hits give low values 0.989 | locus YJL164C, strain tpk1, hits give low values 1 | locus YJL166W, strain qcr8, hits give low values 1 | locus YJL187C, strain SWE1 (second series), hits give low values 1 | locus YJL187C, strain SWE1, hits give low values 0.994 | locus YJR043C, strain POL32, hits give low values 1.04
